Assay results as given in ChEMBL document CHEMBL3433997, “St. Jude Leishmania screening dataset” (2016).

Assays:
Assay type in all cases: functional
[1] = molecular target: Solute carrier family 2, facilitated glucose transporter member 1 (Homo sapiens) (UniProt P11166); assay: ST_JUDE_LEISH: Cytotoxicity at 2uM final concentration against transgenic Leishmania Mexicana promastigotes LmGLUT1 that are glucose transport deficient and complemented with the human glucose transporter GLUT1. Activity is measured by DNA content using SYBR green in vitro
[2] = molecular target: Hexose transporter 1 (Plasmodium falciparum) (UniProt O97467); assay: ST_JUDE_LEISH: Cytotoxicity at 2uM final concentration against transgenic Leishmania Mexicana promastigotes LmPfHT that are glucose transport deficient and complemented with the Plasmodium falciparum hexose transporter. Activity is measured by DNA content using SYBR green in vitro
[3] = molecular target: Glucose transporter (Leishmania mexicana) (UniProt O61059); assay: ST_JUDE_LEISH: Cytotoxicity at 2uM final concentration against transgenic Leishmania Mexicana promastigotes LmGT2 that are glucose transport deficient and complemented with the L. Mexicana glucose transporter 2. Activity is measured by DNA content using SYBR green in vitro

Chain of Solute carrier family 2, facilitated glucose transporter member 1 (Homo sapiens) (P11166 whole entry): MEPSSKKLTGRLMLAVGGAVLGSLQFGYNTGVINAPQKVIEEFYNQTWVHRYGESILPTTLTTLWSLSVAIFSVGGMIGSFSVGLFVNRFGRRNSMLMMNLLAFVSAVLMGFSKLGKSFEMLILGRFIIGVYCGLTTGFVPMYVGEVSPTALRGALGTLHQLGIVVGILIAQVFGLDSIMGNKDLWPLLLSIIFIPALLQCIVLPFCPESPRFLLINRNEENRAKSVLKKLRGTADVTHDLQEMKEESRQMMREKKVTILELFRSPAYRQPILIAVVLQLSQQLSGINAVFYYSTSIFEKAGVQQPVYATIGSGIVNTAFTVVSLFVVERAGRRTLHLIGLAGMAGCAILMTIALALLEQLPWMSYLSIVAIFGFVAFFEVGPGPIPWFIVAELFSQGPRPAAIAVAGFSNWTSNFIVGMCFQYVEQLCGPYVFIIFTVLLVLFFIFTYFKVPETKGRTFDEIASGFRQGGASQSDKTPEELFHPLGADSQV

Row | SMILES | inhibition [1] [%] | inhibition [2] [%] | inhibition [3] [%]
1 | CN(CC(=O)Nc1cc(C(F)(F)F)ccc1-n1cncn1)Cc1nc2ccccc2s1 | 2.07 | 2.69 | 5.21
2 | Cc1ccc(NC(=O)NC2CCN(CCCCCNC(=O)C3CC3c3ccc(Cl)c(Cl)c3)CC2)cc1 (centres undefined) | -4.5 | -2.29 | -3.29
3 | COc1cc2c(cc1S(=O)(=O)c1ccc(COc3ccc(C(F)(F)F)cc3)cc1)CNCC2 | -1.59 | -0.71 | -1.92
4 | CN1CCN(c2ccnc3ccc(NC(=O)Nc4ccc5c(c4)CCC5=O)cc23)CC1 | 3.7 | 2.43 | 5.45
5 | COc1ccc2ncc(C#N)c(CCN3CCC(NCc4ccc5c(n4)NC(=O)CS5)CC3)c2n1 | 3.43 | 6.45 | 0.77
6 | Oc1ccc2c(c1CNC1CCCCC1)CCCC2 | 5.27 | 3.89 | 4.96
7 | COc1cccc(-c2ccc(C(=O)NC3CCN(Cc4ccc(C(C)(C)C)cc4)CC3)s2)c1 | 0.02 | 0.82 | -1.18
8 | N#Cc1ccc(N/C(=N\c2cccc(Cl)c2Cl)NC2Cc3ccccc3C2)c(O)c1 | 2.33 | 2.84 | 3.97
9 | Cn1cncc1C(=O)Nc1cccc(-c2ccc(-c3nc4cc(F)ccc4[nH]3)s2)c1 | 3.18 | 3.3 | -0.1
10 | Cc1cc(Nc2ccc(Cl)cc2)n2nc(C(F)(F)F)nc2n1 | 0.02 | 0.17 | 0.13
11 | Cn1nc(-c2ccc(S(=O)(=O)N3CCC(CCN4CCC(c5c[nH]c6ccccc56)CC4)CC3)s2)cc1C(F)(F)F | 1.21 | 6.6 | 2.13
12 | CS(=O)(=O)c1cccc(-c2ccc3oc(C(N)=O)c(NC(=O)c4cccs4)c3c2)c1 | 7.71 | 6.5 | 5.71
13 | CCN(CC)CCCC(C)Nc1c(-c2ccc(Br)cc2)cnc2ccccc12 (centres undefined) | 57.5 | 14.4 | 3.73
14 | Oc1ccc(C=NNC(S)=Nc2cccc3ccccc23)c(O)c1 | 4.86 | 4.96 | 2.47
15 | CCN(CCCN1CCCCC1)c1cc(C)nc(Nc2ccc(C)c(Br)c2)n1 | 4.08 | 6.82 | 7.62
16 | CCN1CCN(c2cc(C)c3cc(NC(=O)c4ccc(Br)o4)ccc3n2)CC1 | 6.38 | 6.62 | 8.17
17 | CCC(Cc1cnc2nc(N)nc(N)c2n1)c1ccc(C(=O)N[C@@H](CCC(=O)O)C(=O)O)cc1 (some centres undefined) | 11.9 | 22.1 | 3.38

Row | SMILES | inhibition [1] [%] | inhibition [2] [%] | inhibition [3] [%]
18 | OCCN1CCN(C(=S)NC2CCCCC2)CC1 | -1.08 | -1.56 | -1.81
19 | c1ccc(Oc2ccc(Nc3ccnc4cc(-c5ccc(CN6CCCCC6)o5)ccc34)cc2)nc1 | -2.19 | -1.27 | 0.73
20 | C#CCOc1ccc2ccccc2c1CNCCCCCCNCc1c(OCC#C)ccc2ccccc12 | 8.53 | 2.21 | 0.87
21 | O=c1cc(NCCCNCc2cccc(C(F)(F)F)c2Cl)[nH]c2ccccc12 | 3.39 | 3.63 | 2.75
22 | CC(=O)Nc1ccc2[nH]cc(C3CCN(CCC4CCN(C(=O)/C=C/c5ccc(Cl)c(Cl)c5)CC4)CC3)c2c1 | 8.34 | 7.25 | 5.15
23 | COc1c(C2CCN(CCCCNC(=O)c3ccc(-c4ccc(Cl)cc4)c(OCC(N)=O)c3)CC2)ccc2c1CCCC2 | 4.52 | 3.3 | 5.11
24 | O=C(NCCCNc1ccc2ccccc2n1)c1cc2c(Cl)cc(Cl)cc2[nH]1 | 0.34 | -0.36 | 2.17
25 | O=C(CN1CCCCC1)Nc1ccc(Nc2nccc(NCC(O)c3ccccc3)n2)cc1 (centres undefined) | 11.7 | 9.59 | 7.17
26 | CC(C)(C)c1ccc(CNC(=O)c2cc(CNC3CCNC3)ccc2O)cc1 (centres undefined) | 1.88 | 0.79 | 0.53
27 | Cc1cc(C2CCN(CCCCNC(=O)c3ccc(NC(=O)c4ccc(Cl)cc4)cc3)CC2)c(C)cc1OCc1nccn1C | 0.5 | 0.08 | 0.69
28 | CC(C)(C)c1cc(C(=O)N2CCN(c3ncnc4ccsc34)CC2)n(Cc2ccccc2)n1 | 4.27 | 4.01 | 2.2
29 | Cc1ccc2c(Cc3cnc(N)nc3N)cc(C)c(N)c2n1 | 2.06 | 3.47 | -0.09
30 | Cc1ccc(S(=O)(=O)N(CCCN2CCN(C)CC2)Cc2csc(-c3ccc(CNCc4ccccc4)cc3)n2)cc1 | 9.12 | 7.67 | 9.91
31 | COc1cc(CCNc2nc(NCc3ccccc3-c3ccccc3)nc(N3CCC(N)CC3)n2)ccc1O | 4.17 | 0.92 | 2.4
32 | CC1(C)NC(N)=NC(=N)N1OCCCNC(=O)c1ccc([N+](=O)[O-])cc1 | 4.23 | 3.33 | 3.92
33 | CCOc1ccc2[nH]c(C)cc(=NN=Cc3cccnc3)c2c1 | 8.63 | 6.06 | 7.76
